Compounds without any hit were thinned out: in the full panel of roughly 83,000, 20% have a hit.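 For each line, cells grew in 96-well plates with the test compound present at a single concentration for 48 hours.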 A number with no mark means an inactive call. Calls of active or inactive are those of the source.

The source of these data is PubChem BioAssay (NCI).

The test system of this assay is UACC-62 melanoma. In words: NCI-60 one-dose screen, 48 h (100 = growth as untreated, 0 = no growth, -100 = all killed). The note with it: 10 µM unless noted. As for the experimental part: Growth inhibition of the UACC-62 human tumor cell line is measured as a screen for anti-cancer activity. Cells are grown in 96 well plates and exposed to the test compound for 48 hours. Compounds are tested at a single concentration, which is 10^-5 M for most compounds. The reported endpoint is percent growth (GI% or GIPRCNT), where numbers from 0 - 100% represent growth inhibition, and numbers from -100% - 0 represent cell death. For example, a value of 40 represents 60% growth inhibition. A value of 0 means no net growth occurred over the course of the experiment. A value of -40 indicates 40% of cells at the beginning of the experiment died by the end of the experiment. A value of -100 means all cells are dead at the end of the experiment.
NCI-60 Human Tumor Cell Lines Screen was performed using the standard one-dose NCI protocol, which is described in more detail at https://dtp.cancer.gov/discovery_development/nci-60/default.htm.
Compounds with GIPRCNT values below 10 were considered active. Activity score was based on GIPRCNT using the following formula: […]
Score is 0 for GIPRCNT values of 100 or above, 50 for GIPRCNT values of 0, and 100 for GIPRCNT values of -100.
`COc1cc(C2N=C(NNc3ccccc3)NC(C)=C2C(C)=O)ccc1O` (stereo not given): the growth was 43%. In the case of `CC(C)(C)n1nnnc1C(Nc1cccc2c1OCO2)c1cc2cccc3ccc4cccc1c4c32` (stereo not given) it was 65.3%; in that of `CC1(C)CC[C@]2(C(=O)N3CCOCC3)CC[C@]3(C)C(=CC[C@@H]4[C@@]5(C)C/C(=C/c6ccccn6)C(=O)C(C)(C)[C@@H]5CC[C@]43C)[C@@H]2C1`, 64.8%.

Take `O=C(O)c1cn(C2CC2)c2cc(N3CCN(C(=O)CN4C(=O)CSC4=O)CC3)c(F)cc2c1=O`: the growth was 91%.

Regarding `CN1CCN(Cc2ccc(NC(=O)c3cncc(C#Cc4cnc5ccc(NCCCO)nn45)c3)cc2C(F)(F)F)CC1`, the growth is -14.1% (active).

For the molecule `COc1cc(OC)c(S(N)(=O)=O)cc1C(=O)/C=C/c1ccc(Cl)cc1`, the growth was 18.6%. In the case of `O=S(=O)(Nc1cccc2ccccc12)c1ccc(-c2cnc(C3CC3)o2)cc1` it was 37.2%; in that of `COC(=O)c1[nH]nc2c1C1(C(=O)c3cccc4cccc1c34)C(C#N)=C(N)O2` (stereo not given), 91.8%; in that of `O=C1[C@H]2Cc3c([nH]c4ccccc34)[C@@H](c3ccc(Cl)cc3)N2C(=O)CN1C1CCN(Cc2ccccc2)CC1`, 75.4%. As for `NS(=O)(=O)c1ccc(Nc2cc(-c3ccccc3)nc(SCC(=O)c3ccccc3)n2)cc1`, the growth was 91.1%. The value for `COc1ccc([C@H]2[C@H](O)C(=O)N2c2cc(OC)c(OC)c(OC)c2)cc1F` was 33.3%; that for `ClC(Cl)c1nc(-c2ccco2)n2nc(-c3ccccc3)cc2n1` was 40.7%. In the case of `O=C(CSc1nnc(-c2ccc3nc(-c4ccccc4)[nH]c3c2)o1)Nc1ccc(C(=O)/C=C/c2ccccc2)cc1` it was 97.1%; in that of `CCc1cccc2c3c(sc12)C(c1ccc(OC)cc1)C(C#N)=C(/N=C/c1ccc(Cl)cc1)O3` (stereo not given), 27.8%. The value for `O=S(=O)(NCCNc1nccc(-n2cnc3ccccc32)n1)c1ccc(Br)cc1` was 82.8%; that for `CCNC(=O)N1CCc2cc(OC)c(OCCc3ccc(OC)nc3)cc2C1c1ccc(OC)cc1C` (stereo not given) was 22.7%.

As for `Cc1cc(-c2ccc(Cl)cc2)n(Cc2nnc(SCC(=O)Nc3ccc(S(N)(=O)=O)cc3)n2C2CCCCC2)n1`, the growth is 99.2%. In the case of `CN1CCC(n2cc(Nc3ncc4c(=O)n(-c5c(Cl)cccc5Cl)cc(Br)c4n3)cn2)CC1` it was 77.8%; in that of `Cc1c(Cl)cccc1S(=O)(=O)Nc1ccc2c(c1)C(=O)N(C1CCC(=O)NC1=O)C2=O` (stereo not given), 98.4%; in that of `Nc1ncc(-c2ccc3ncnc(N4CCc5cc(F)c(F)cc54)c3c2)cn1`, 9.67% (active). In the case of `CCN1CCN(Cc2cn(-c3ccc(S(N)(=O)=O)cc3)nn2)CC1` it was 98.1%. In the case of `COc1cccc(O)c1/C=C(/C)c1ccc2c(OC)cccc2[o+]1` it was 93.7%; in that of `Clc1ccc(N/N=c2/oc3ccccc3cc2-c2cc3ccccc3[nH]2)cc1`, 73.9%; in that of `Cn1ccnc1C(=O)/C=C/C=C/c1ccc(C(=O)Nc2ccc(F)cc2)cc1`, 32.8%. Take `CN(C)CCNC(=O)c1ccc(-c2nc3ccc4[nH]ncc4c3c3c2COCC3)cc1`: the growth is -24.7% (active). `COc1ccc(COc2ccc(/C=C3\C(=O)Nc4ccccc43)cc2OC)cc1`: the growth was 96.7%. The value for `COc1cc(OC)c(S(N)(=O)=O)cc1C(C)=O` was 100%. The value for `CC1(COc2ccc3ncc(C#Cc4cncc(C(=O)Nc5cccc(C(F)(F)F)c5)c4)n3n2)COC1` was 72.9%; that for `Cc1cc(C)c(N2C(=O)CC(Nc3ccc(Cl)cc3Cl)C2=O)c(C)c1` (stereo not given) was 91.4%; that for `C=C(C)[C@@H]1CC[C@]2(COC)CC[C@]3(C)[C@H](CC[C@@H]4[C@@]5(C)CCCNC(C)(C)[C@@H]5CC[C@]43C)[C@@H]12` was 75.2%.

`Nc1ncc(-c2ccc3ncnc(Nc4cccc(Cl)c4F)c3c2)cn1`: the growth was 38.9%. In the case of `C#CCn1cccc1CNc1ccc(OC)cc1` it was -91.7% (active); in that of `O=C(Cn1c(-c2ccccc2)nc2cc(Cl)c(Cl)cc21)N=Nc1c(O)[nH]c2ccc(Cl)cc12`, 71.7%; in that of `Nc1nc(N)c2c(n1)NC(c1ccc(C(F)(F)F)cc1)CC(c1ccc(Nc3nc(NCCO)nc(N4CCOCC4)n3)cc1)=N2` (stereo not given), 82.2%. In the case of `CN1CCN(c2ccc(/C=N/Nc3nc4ccccc4c(=O)n3-c3ccccc3)cc2)CC1` it was 101%; in that of `O=S(=O)(NCCCNc1nccc(-n2cnc3ccccc32)n1)c1ccc(C(F)(F)F)cc1`, 62%; in that of `CCC(NC(c1cc2cccc3ccc4cccc1c4c32)c1nnnn1C(C)(C)C)C1CCCCC1` (stereo not given), 49.6%. `CCOC(=O)c1c(Nc2ccccc2)nn2c(-c3ccc(Cl)cc3)ccnc12`: the growth was 82.8%. In the case of `CCC(CC)N1C(=O)/C(=c2\sc3n(c2=O)NC2C(N=3)N(CC)C(=O)N2CC)c2ccccc21` (stereo not given) it was 39.9%; in that of `COc1cc(-c2nc(SC(C)C)n(C(C)C)c(=O)c2C#N)ccc1OCc1ccccc1`, 90.4%.
